# Bioassay records deposited in PubChem by National Center for Advancing Translational Sciences (NCATS).
# Nrf2 inh: blocks Nrf2 signaling; A549 ARE-Fluc reporter, luciferase luminescence, 18-24 h; Potency, µM (top dose mostly 46 µM), for the others: at the highest dose activity change, negative = inhibition, actives largely listed as inhibitors; 2.1% of 360,000 active; AID 504444; further: on the % scale 0 is the no-effect control and ±100 the full control effect; nearly all actives have a fitted effect of over 60% in size
#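 Nrf2 activity is the BugLite luminescence, read 15 min after reagent at room temperature, following CellTiter-Fluor cytotoxicity readout (30 min, 37C). Compound titrations were applied for 18-24 h to 5000 A549 ARE_Fluc cells/well in 5% FBS OPTI-MEM.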
# A549 tox: A549 cytotoxicity, counter-screen for Nrf2 inhibitors; A549 ARE-Fluc cells, CellTiter-Fluor viability, 18-24 h; Potency, µM (highest dose often 46 µM), inactives show at the highest dose activity change, negative = cytotoxicity, usual class: inhibitors; 0.16% of 390,000 active; AID 504648; further: on the % scale 0 is the no-effect control and ±100 the full control effect
#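 A549 ARE_Fluc cells in 5% FBS OPTI-MEM were exposed to compounds in concentration-response for 18-24 h at 37 deg C. Viability was read by CellTiter-Fluor fluorescence (Ex 405/Em 525) after 30 min, before the luciferase read.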
# ATXN2 expr inh: inhibitors of ATXN2 expression; HEK-293 ATXN2-luciferase reporter, luminescence, 24 h; Potency, µM (titrated, usually from 57 µM), for inactives: top-dose activity change, negative = inhibition, most hits filed as inhibitors; 0.72% of 360,000 active; AID 1745845; further: on the % scale 0 is the no-effect control and ±100 the full control effect; nearly all actives have a fitted effect of over 55% in size
#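 qHTS (up to 57 uM final) was run with 24 h compound exposure of reporter cells at 37 °C. Each well was multiplexed: SteadyGlo luminescence measured ATXN2-luciferase expression after a fluorogenic Gly-Phe-AFC viability readout (25 uM final).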
# Nrf2 ARE act: activators of Nrf2 (ARE) signaling; AREc32 ARE-luciferase reporter (MCF7-derived line), luminescence, 24 h; AID 624171; 0.31% of 410,000 active; Potency, µM (doses to about 46.1 µM), for inactives: at the top dose activation, actives largely listed as activators; further: % of control where 0% means no effect; nearly all actives have a fitted effect of over 65% in size
#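 Nrf2 activation is followed as ARE-luciferase induction in the AREc32 line after one day of compound treatment; luminescence is read with Steady-Glo.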
# ATXN viability: reduces viability in counter-screen for ATXN expression inhibitors. S2 cells (HEK-293 line with an ATXN2-luciferase reporter) viability, CellTiter-Fluor protease fluorescence, 24 h. Potency, µM (highest dose often 56.7 µM), usual class: cytotoxic. 0.49% of 400,000 active; further: nearly all actives have a fitted effect of over 40% in size
# * hit, by the source's call; i = inactive; u = inconclusive; x = no result given; [ ] = remark or other dose. Most compounds without a hit are left out; they make up all but 2.9% or so of the library. The call rests on the fitted dose curve; in most records, active means well fitted curve in the direction sought with a large enough effect; inconclusive means small, poorly fitted or top-dose-only effect, or another doubt; inactive means no such curve, though single readings can be large; an effect the other way counts as inactive or inconclusive. Potency means the concentration at half of the fitted maximal effect.
SMILES,Nrf2 inh,A549 tox,ATXN2 expr inh,Nrf2 ARE act,ATXN viability
COc1ccc(-c2noc(CCCC(=O)NCCc3ccccc3)n2)cc1OC,23µM*,-3%,-13%,-1%,i
Cc1cc(C)cc(C(=O)NCc2nc(-c3cccc(NC(=O)c4ccccn4)c3)oc2C)c1,x,x,x,x,i
CC(=O)Nc1ccc(S(=O)(=O)N2CC3(C)CC2CC(C)(C)C3)cc1 (stereo unspecified),0%,-6%,3%,1%,i
CN(C)c1ccc(Nc2ncnc3c2c(-c2ccccc2)cn3-c2cccc(Cl)c2)cc1,x,-2%,9%,0%,i
c1csc(C2=Nn3c(nnc3-c3ccncc3)SC2)c1,16µM*,-4%,27%,3%,i
CNC(=O)/C(C#N)=C/c1c(N(Cc2ccccc2)Cc2ccccc2)nc2c(C)cccn2c1=O,26µM*,u,-7%,4%,u
CCCNC(=O)c1ccc2c(=O)c(O)c(-c3cccc(Br)c3)[nH]c2c1,20%,6%,22µM*,-1%,i
O=C1OCCC1Sc1nnc(-c2ccccc2)o1 (stereo unspecified),-10%,-7%,-20%,-1%,i
COc1ccccc1NC(=O)c1c(NC(=O)c2cccs2)sc2c1CCC(C(C)(C)C)C2 (stereo unspecified),6%,6%,-3%,-1%,i
CCOC(=O)c1ccccc1NC(=O)NC(C)c1c(-n2cccc2)sc(C)c1C (stereo unspecified),4%,1%,x,3%,x
Cc1ccccc1-c1nc(CS(=O)(=O)CC(=O)NCc2ccccc2)c(C)o1,-9%,-2%,2%,-1%,i
COc1ccc2nc(N(CCN(C)C)C(=O)/C=C/c3cccs3)sc2c1,-25%,-4%,x,10µM*,u
COc1ccc2[nH]c(-c3ccc(C)cc3)cc(=O)c2c1,u,9%,18µM*,-4%,i
Cc1cc(=O)oc2c(N)nccc12,x,x,u,5%,35µM*
Cc1ccc(NS(=O)(=O)c2c(C)nc3sc(C)c(C)n3c2=O)cc1F,21µM*,1%,x,3%,x
O=C(NC1=C(NC2CCS(=O)(=O)C2)C(=O)c2ccccc2C1=O)c1ccccc1 (stereo unspecified),9%,-2%,u,-3%,30µM*
O=C(O)CC1(CC(=O)Nc2cc(C(F)(F)F)cc(C(F)(F)F)c2)CCCCC1,23µM*,-6%,-30%,3%,i
Cc1cc(C)nc(S[C@H]2C[C@@H](C(=O)N3CCN(c4ccccc4F)CC3)N(Cc3ccccc3F)C2)n1,x,x,x,x,i
Cc1c(C(=O)Nc2ccc(-c3nnc4n3CCCCC4)cc2)oc2c1ccc1ccccc12,9.2µM*,u,u,-3%,u
O=C(NC(=S)N(CCCCO)C1CCCCC1)c1sc2ccccc2c1Cl,12µM*,u,u,19%,u
Cc1cc(O)c(C)c(C)c1O,x,x,-2%,x,i
O=C1CCc2cc(S(=O)(=O)Nc3cccc(-c4ccccc4)c3)ccc2N1,u,-5%,x,x,x
O=C(Nc1cc(Cl)ccc1F)c1ccc(-n2cncn2)c([N+](=O)[O-])c1,u,-3%,-22%,2%,i
COC(=O)c1cc2c(n1S(=O)(=O)c1ccc(C)cc1)C(=O)C(=O)c1[nH]cc(C(=O)OCc3ccccc3)c1-2,4.1µM*,4.1µM*,3µM*,-2%,4.7µM*
C/C(=N\Nc1cc(C)nc(-c2ccccc2O)n1)c1ccccc1,2%,0%,2%,0%[9.22 µM],i
SMILES,Nrf2 inh,A549 tox,ATXN2 expr inh,Nrf2 ARE act,ATXN viability
CCc1ccccc1NC(=O)Cn1c(-c2nonc2N)nc2ccccc21,10%,0%,x,0%,x
CN(C)S(=O)(=O)c1cccc(NC(=O)c2ccc(S(=O)(=O)N3CCCCC3)cc2)c1,u,-4%,-6%,2%,i
COc1ccc(-n2c(SCC(=O)NC3CCCCC3)nc3c([nH]c4ccccc43)c2=O)cc1,x,-7%,7%,0%,i
O=C(C[n+]1ccccc1)c1ccc(-c2ccccc2)cc1,3%,27%,u,6%,i
O=C(NCCC1CCCCN1S(=O)(=O)c1ccc(F)cc1)C(=O)NCc1ccncc1 (stereo unspecified),12µM*,5%,-9%,-2%,i
CCOC(=O)c1ccc(N2C(=O)c3n[nH]c(C)c3C2c2ccc(OCC)cc2)cc1 (stereo unspecified),u,-15%,u,-4%,u
O=C1C(Cl)=C(NCCN2CCOCC2)C(=O)c2ccccc21,u,0%,-36%,-3%,u
Cc1ccc(C)c(C(=O)COc2ccc(C)nc2[N+](=O)[O-])c1,x,2%,31%,u,i
